# PubChem BioAssay (NCATS)
# A number with no mark means an inactive call. Results filed as inconclusive are left out. The source made the active and inactive calls. Unless noted, calls come from the whole dose curve; as a rule, active = well fitted curve in either direction with a large enough effect (not every such curve was filed as active); inconclusive = small, poorly fitted or top-dose-only effect, or another doubt; inactive = flat fitted curve, though single readings scatter.
# Columns and labels:
# [1] = AP1 Signaling Pathway (AID 357); settings: ME-180 AP-1-bla reporter, EGF-induced, beta-lactamase ratio, 5 h; at 7.69 µM (top of the series) unless noted; note: % is set by controls: 0 for no effect and ±100 for the full control effect
# Procedure, shortened: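 ME-180 cells with beta-lactamase reporter under AP-1 response element, stimulated with EC50 EGF; compounds tested in titration series, 5 h at 37 °C. CCF4 substrate added 2.5 h at room temperature; 460/530 nm emission ratio gave %activity and AC50.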
# [2] = biological target: Cytochrome P450 1A2 (Homo sapiens) (UniProt P05177); assay: p450-cyp1a2 (AID 410; calls by dose curve; note: potency is the fitted concentration of half-maximal effect;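 for activity change, negative = inhibition: -100% = full effect of reference inhibitor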)
# Chain of Cytochrome P450 1A2 (Homo sapiens) (P05177 whole entry, looked up): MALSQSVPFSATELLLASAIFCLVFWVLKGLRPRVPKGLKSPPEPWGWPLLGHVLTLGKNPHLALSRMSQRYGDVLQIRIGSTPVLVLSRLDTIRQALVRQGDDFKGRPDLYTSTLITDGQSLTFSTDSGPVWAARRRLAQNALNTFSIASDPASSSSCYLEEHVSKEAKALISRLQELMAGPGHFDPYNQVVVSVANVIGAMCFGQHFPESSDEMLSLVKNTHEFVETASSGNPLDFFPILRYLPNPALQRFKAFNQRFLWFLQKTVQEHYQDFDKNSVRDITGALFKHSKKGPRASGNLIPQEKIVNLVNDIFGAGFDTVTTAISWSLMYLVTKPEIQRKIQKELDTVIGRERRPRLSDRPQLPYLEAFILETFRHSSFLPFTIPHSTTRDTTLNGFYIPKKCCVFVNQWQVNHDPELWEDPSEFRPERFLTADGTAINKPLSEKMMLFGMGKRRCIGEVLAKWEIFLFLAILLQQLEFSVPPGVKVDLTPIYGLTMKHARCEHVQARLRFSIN
# Procedure, shortened: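 O-Demethylation of luciferin 6' methyl ether by human CYP1A2 is monitored as luciferase luminescence. Substrate sits at Km (100uM); enzyme is 20nM. Values are scaled to 57 uM furafylline as maximal inhibition.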
# [3] = Stat Signaling Pathway (AID 446); settings: ME-180 SIE beta-lactamase reporter, IL-6 stimulated, 5 h; at 7.69 µM (top of the series) unless noted;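 note: ME-180 cervical cancer cells given 40 pM IL-6 alongside compound; SIE-controlled beta-lactamase reporter measured as 460/530 nm FRET emission ratio; % is set by controls: 0 for no effect and ±100 for the full control effect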
# Procedure, shortened: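 FRET read-out (405 nm excitation, 460/530 nm emission) of a beta-lactamase reporter under a STAT-inducible element in ME-180 cervical carcinoma cells. Cells with compound receive 40 pM IL-6 for 5 h. Values are normalised to AC90 stimulation and AC90 JAK-inhibitor controls.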
# [4] = biological target: Glucocorticoid receptor (Homo sapiens) (UniProt P04150); assay: GR-EFC Redistribution (AID 451; calls by dose curve; note: potency is the fitted concentration of half-maximal effect); settings: CHO-K1 GR-EFC translocation, beta-gal luminescence, 2 h
# Chain of Glucocorticoid receptor (Homo sapiens) (P04150 whole entry, looked up, the tested form may be a part): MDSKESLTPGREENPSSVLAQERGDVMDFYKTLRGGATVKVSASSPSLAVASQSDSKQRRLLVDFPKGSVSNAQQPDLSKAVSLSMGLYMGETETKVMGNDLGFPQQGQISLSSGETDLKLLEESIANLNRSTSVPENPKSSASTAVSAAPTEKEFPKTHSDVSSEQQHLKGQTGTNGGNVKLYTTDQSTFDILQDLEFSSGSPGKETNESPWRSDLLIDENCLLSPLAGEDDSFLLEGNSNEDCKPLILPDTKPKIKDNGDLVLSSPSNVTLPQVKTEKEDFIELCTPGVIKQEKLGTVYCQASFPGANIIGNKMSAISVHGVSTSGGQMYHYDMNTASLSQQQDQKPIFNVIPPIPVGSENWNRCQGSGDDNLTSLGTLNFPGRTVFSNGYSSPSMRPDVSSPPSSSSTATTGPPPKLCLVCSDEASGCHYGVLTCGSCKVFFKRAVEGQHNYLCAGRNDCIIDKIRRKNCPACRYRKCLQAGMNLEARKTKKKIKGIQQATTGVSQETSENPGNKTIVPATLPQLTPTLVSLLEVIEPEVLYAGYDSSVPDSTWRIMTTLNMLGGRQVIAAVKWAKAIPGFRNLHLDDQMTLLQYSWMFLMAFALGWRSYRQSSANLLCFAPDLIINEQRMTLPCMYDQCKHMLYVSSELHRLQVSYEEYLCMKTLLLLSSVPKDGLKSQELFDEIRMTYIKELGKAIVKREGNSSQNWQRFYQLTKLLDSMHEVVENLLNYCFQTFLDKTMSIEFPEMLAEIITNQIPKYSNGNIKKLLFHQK
# Procedure, shortened: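 CHO-K1 cells stably expressing nuclear-localized β-gal enzyme acceptor and GR fused C-terminally to the enzyme donor fragment; ligand-driven nuclear translocation restores β-gal by complementation. Compounds titrated up to 46 uM final, 2 h at 37 °C; luminescence read.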
# [5] = biological target: Mitogen-activated protein kinase 10 (Mus musculus) (UniProt Q61831); assay: JNK3 AlphaScreen Assay (AID 530);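 note: kinase came from lysate of stimulated human HepG2 cells; signal reports phosphorylation of biotinylated GST-cJun 1-79 at Ser73 with 10 µM ATP; % is set by controls: 0 for no effect and ±100 for the full control effect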
# Procedure, shortened: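 Phosphorylation of biotinylated GST-cJun(1-79) at Ser73 is measured by AlphaScreen proximity luminescence. Enzyme is JNK3 in HepG2 lysates activated with interleukin-1beta and tumor necrosis factor alpha; ATP is 10 uM final.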
# [6] = biological target: 3',5'-cyclic-AMP phosphodiesterase 4B (Homo sapiens) (UniProt Q07343); assay: qHTS Assay for Inhibitors of PDE-IV (AID 607; active = well fitted activation curve with a large enough effect in the main read-out, with a control signal flat, not every such curve was filed as active; note: % of control where 0% means no effect)
# Chain of 3',5'-cyclic-AMP phosphodiesterase 4B (Homo sapiens) (Q07343 whole entry, looked up): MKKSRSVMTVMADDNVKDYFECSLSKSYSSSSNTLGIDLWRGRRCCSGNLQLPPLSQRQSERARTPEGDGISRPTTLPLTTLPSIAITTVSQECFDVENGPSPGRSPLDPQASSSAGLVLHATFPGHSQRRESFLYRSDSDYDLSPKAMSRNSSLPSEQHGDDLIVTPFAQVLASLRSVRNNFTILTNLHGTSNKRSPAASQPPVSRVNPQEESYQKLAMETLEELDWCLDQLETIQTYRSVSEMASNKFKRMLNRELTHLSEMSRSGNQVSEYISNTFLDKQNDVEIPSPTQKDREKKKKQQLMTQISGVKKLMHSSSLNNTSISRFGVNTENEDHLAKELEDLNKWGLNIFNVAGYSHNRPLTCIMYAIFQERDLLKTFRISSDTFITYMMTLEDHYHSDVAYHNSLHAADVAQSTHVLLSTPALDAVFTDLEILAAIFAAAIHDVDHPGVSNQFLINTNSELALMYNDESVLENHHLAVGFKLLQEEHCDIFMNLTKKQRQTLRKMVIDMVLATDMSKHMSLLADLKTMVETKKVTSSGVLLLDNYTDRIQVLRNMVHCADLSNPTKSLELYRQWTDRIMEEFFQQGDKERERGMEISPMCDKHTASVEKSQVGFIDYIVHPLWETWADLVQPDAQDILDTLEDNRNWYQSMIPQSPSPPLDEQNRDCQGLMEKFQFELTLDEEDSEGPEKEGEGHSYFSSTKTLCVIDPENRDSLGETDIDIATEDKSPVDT
# Procedure, shortened: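 Cell-based read-out of cAMP via a modified cyclic nucleotide-gated channel and membrane potential dye (535/590 nm) in HEK293 cells expressing PDE4 endogenously. Compounds tested up to 22.9 uM final; 100 uM RO 20-1724 reference.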
# [7] = biological target: Cytochrome P450 3A4 (Homo sapiens) (UniProt P08684); assay: qHTS Assay for Activators of Cytochrome P450 3A4 (AID 885; active = well fitted curve in the direction sought with a large enough effect; an effect the other way counts as inactive or inconclusive; note: nearly all actives have a fitted effect of over 65% in size)
# Chain of Cytochrome P450 3A4 (Homo sapiens) (P08684 whole entry, looked up): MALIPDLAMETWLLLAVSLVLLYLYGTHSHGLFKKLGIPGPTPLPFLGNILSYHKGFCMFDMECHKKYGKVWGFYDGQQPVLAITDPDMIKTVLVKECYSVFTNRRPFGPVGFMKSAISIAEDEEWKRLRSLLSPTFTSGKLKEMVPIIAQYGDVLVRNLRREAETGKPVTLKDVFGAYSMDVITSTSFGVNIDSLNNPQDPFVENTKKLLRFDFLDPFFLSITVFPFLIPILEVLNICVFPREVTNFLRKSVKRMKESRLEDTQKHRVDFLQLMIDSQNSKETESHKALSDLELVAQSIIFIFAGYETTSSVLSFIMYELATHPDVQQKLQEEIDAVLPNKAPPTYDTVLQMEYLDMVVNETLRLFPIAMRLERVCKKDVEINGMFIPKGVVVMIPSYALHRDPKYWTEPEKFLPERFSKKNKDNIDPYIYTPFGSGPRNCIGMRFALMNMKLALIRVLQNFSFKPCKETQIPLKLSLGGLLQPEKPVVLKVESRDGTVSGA
# Procedure, shortened: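 Luminescent readout of luciferin formed from 25 uM Luciferin-PPXE (KM level) by 20 nM CYP3A4 in 200 mM KPO4, with 60 min NADPH-driven reaction at room temperature after 10 min compound exposure. Ketoconazole (57 uM) defined 100% inhibition.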
# [8] = Primary qHTS for small molecule stabilizers of the endoplasmic reticulum resident proteome: Secreted ER Calcium Modulated Protein (SERCaMP) assay (AID 1508630; active = well fitted curve in the direction sought with a large enough effect; an effect the other way counts as inactive or inconclusive; note: % is set by controls: 0 for no effect and ±100 for the full control effect)
# Procedure, shortened: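 The SH-SY5Y reporter protocol was run at 3 concentrations up to 38.3 uM (primary) or 11 concentrations (follow-up): 16 h compound, 100 nM thapsigargin for 4 h, then extracellular luciferase luminescence.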
# [9] = biological target: Lysosomal acid glucosylceramidase (Homo sapiens) (UniProt P04062); assay: Glucocerebrosidase-p2 (AID 348; in the data active = potency below about 10 µM; note: potency is the fitted concentration of half-maximal effect); settings: purified GBA, blue fluorogenic substrate, 40 min
# Chain of Lysosomal acid glucosylceramidase (Homo sapiens) (P04062 whole entry, looked up): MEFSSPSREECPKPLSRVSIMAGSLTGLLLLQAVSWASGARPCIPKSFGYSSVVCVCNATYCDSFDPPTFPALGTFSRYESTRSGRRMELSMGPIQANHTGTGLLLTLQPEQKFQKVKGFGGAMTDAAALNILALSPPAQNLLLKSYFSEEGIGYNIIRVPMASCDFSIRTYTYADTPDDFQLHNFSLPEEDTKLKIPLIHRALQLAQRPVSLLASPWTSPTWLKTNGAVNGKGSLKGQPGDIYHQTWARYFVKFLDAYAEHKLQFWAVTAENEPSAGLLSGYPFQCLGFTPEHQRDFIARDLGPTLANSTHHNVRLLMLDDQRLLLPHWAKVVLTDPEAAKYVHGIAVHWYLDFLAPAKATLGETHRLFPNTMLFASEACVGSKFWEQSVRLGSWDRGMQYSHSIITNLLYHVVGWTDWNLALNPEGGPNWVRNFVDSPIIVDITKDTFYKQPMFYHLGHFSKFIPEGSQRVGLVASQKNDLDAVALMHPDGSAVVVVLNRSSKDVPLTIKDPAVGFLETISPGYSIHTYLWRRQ
# Procedure, shortened: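 Normal human glucocerebrosidase (0.2 nM) with blue fluorogenic substrate (80 uM final) in citrate/phosphate pH 5.9 with 10mM sodium taurocholate, 0.01% tween-20; 40 min RT, NaOH/glycine stop; fluorescence Ex 365/Em 440; AC50 from a titration from 0.6 nM upwards.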
# [10] = biological target: Glucocorticoid receptor (Homo sapiens) (UniProt P04150); assay: GR-GFP Redistribution (AID 450;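 active = compounds whose dose series gives a full or clear partial fitted curve of increased nuclear translocation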; note: potency is the fitted concentration of half-maximal effect); settings: U2OS GR-GFP nuclear translocation, laser cytometry, 2 h
# [11] = qHTS Assay for Identification of Small Molecule Agonists for Hypoxia Response Element Signaling Pathway (AID 914; active = well fitted activation curve with a large enough effect in the signal ratio, with a control signal flat, not every such curve was filed as active; the % refers to the signal ratio; note: potency is the fitted concentration of half-maximal effect); settings: ME-180 (cervical carcinoma) HRE-bla reporter, beta-lactamase ratio, CoCl2, 17 h; activation: stronger effect = higher value
# Procedure, shortened: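 In Opti-MEM containing 0.5% dialyzed FBS and 10 mM HEPES, ME-180 HRE-bla cells received a compound titration and EC50 CoCl2. They were incubated 17 hours, then CCF4-loaded 2.5 hours at room temperature before ratio reading.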
# [12] = NFAT Signaling Pathway (AID 444); settings: Jurkat NFAT-bla M1, carbachol, beta-lactamase ratio, 5 h; at 7.69 µM (top of the series) unless noted
# Procedure, shortened: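 Jurkat cells carrying an NFAT-driven β-lactamase reporter and co-transfected muscarinic M1 receptor were treated with compound plus carbachol (1 uM final, an EC50 level) for 5 h at 37 °C. CCF4 loading followed for 1 h at RT; 460/530 nm ratio gave %activity.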
# [13] = biological target: Cytochrome P450 3A4 (Homo sapiens) (UniProt P08684); assay: qHTS Assay for Inhibitors and Substrates of Cytochrome P450 3A4 (AID 884; active = well fitted curve in the direction sought with a large enough effect; an effect the other way counts as inactive or inconclusive; note: potency is the fitted concentration of half-maximal effect; nearly all actives have a fitted effect of over 50% in size)
# Procedure, shortened: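 Luminescent readout of luciferin produced by CYP3A4 (20 nM) dealkylation of Luciferin-PPXE, 25 uM (its KM). NADPH-driven reaction ran 60 min at RT after 10 min compound preincubation; data scaled to 57 uM ketoconazole as 100% inhibition.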
Compound,"activity change, negative = inhibition [1]",Potency [2],"activity, negative = inhibition [3]",Potency [4],Potency [5],Potency [6],Potency [7],outcome [8],Potency [9],Potency [10],Potency [11],"activity change, negative = inhibition [12]",Potency [13]
O=C(c1cnccn1)N1CCC2(CCCN(c3ccccn3)C2)CC1,-13%,inactive,1.23%,> 46 µM,inactive,inactive,inactive,inactive,–,–,–,–,–
O=C(c1ccncc1)N1CCC2(CCN(Cc3nccs3)CC2)CC1,6.32%,inactive,4.96%,> 46 µM,–,inactive,–,inactive,–,–,–,–,–
CCNc1ncc2nc(-c3cc(F)cc(F)c3)c(=O)n(-c3ccc(OC)cc3)c2n1,–,–,–,> 46 µM,inactive,inactive,inactive,inactive,> 11.4 µM,> 9.22 µM,0.398 µM (active),–,–
COc1ccc(Oc2ncc3nc(-c4ccccc4)c(=O)n(Cc4cccs4)c3n2)cc1,-8.46%,–,-3.78%,> 46 µM,inactive,inactive,–,inactive,–,> 9.22 µM,–,-1.01%,–
CC(C)NC(=O)N1CC[C@@]2(CCCN(C(=O)c3ccco3)C2)C1,-6.33%,–,8.1%,> 46 µM,inactive,inactive,–,inactive,–,–,–,5.58%,–
COc1ccc(Oc2ncc3ncc(=O)n(CCc4ccccc4)c3n2)cc1,-14.7%,0.631 µM (active),3.46%,> 46 µM,inactive,–,inactive,inactive,–,> 9.22 µM,–,-16.6%,1.26 µM (active)
COc1ccc(C(=O)N2CCC3(CCCN(c4ccncc4)C3)CC2)cc1,7.18%,–,8.4%,> 46 µM,inactive,inactive,–,inactive,–,–,–,–,–
Cc1nc2cnc(Oc3ccccc3)nc2n(-c2ccccc2)c1=O,-7.96%,10 µM (active),-3.48%,> 46 µM,inactive,inactive,inactive,inactive,–,> 9.22 µM,–,9.01%,–
O=c1c(-c2ccc(Cl)cc2)nc2cncnc2n1Cc1ccc(F)cc1,–,–,-2.95%,> 46 µM,inactive,inactive,inactive,inactive,> 11.4 µM,> 9.22 µM,–,5.72%,–
O=c1c(-c2cccs2)nc2cncnc2n1C1CC1,0.545%,2.51 µM (active),-5.35%,> 46 µM,inactive,–,inactive,inactive,–,> 9.22 µM,–,-2.79%,–
CCNc1ncc2nc(-c3cc(F)cc(F)c3)c(=O)n(-c3ccccc3)c2n1,–,–,–,> 46 µM,inactive,–,inactive,inactive,> 11.4 µM,> 9.22 µM,2.51 µM (active),–,–
COc1cccc(Nc2ncc3nc(-c4ccc(F)cc4)c(=O)n(C[C@H]4CCCO4)c3n2)c1,–,–,-5.57%,> 46 µM,inactive,inactive,–,inactive,> 11.4 µM,> 9.22 µM,–,–,–
COCCn1c(=O)c(-c2cn(C)c3ccccc23)nc2cncnc21,1.74%,0.398 µM (active),-9.49%,> 46 µM,inactive,–,inactive,inactive,–,> 9.22 µM,–,-1.67%,3.16 µM (active)
O=C(c1csnn1)N1CCC2(CC1)CCN(c1ccccn1)CC2,15.4%,25.1 µM (active),4.86%,> 46 µM,inactive,inactive,–,inactive,–,–,–,–,–
CCNc1ncc2nc(-c3cccc(C#N)c3)c(=O)n(C)c2n1,15.2%,2.51 µM (active),30%,> 46 µM,inactive,inactive,inactive,inactive,–,> 9.22 µM,–,–,–
COc1cccc(Cn2c(=O)c(C)nc3cnc(OCc4ccccc4)nc32)c1,–,–,-3.44%,> 46 µM,inactive,–,–,inactive,> 11.4 µM,> 9.22 µM,–,-16.9%,–
COc1ccc(C(=O)N2CCC3(CCN(C(=O)Nc4cccc(C#N)c4)CC3)CC2)cc1,–,–,-23.9%,> 46 µM,–,–,–,inactive,> 11.4 µM,–,–,–,–
CN(C)c1ncc2nc(-c3ccccc3)c(=O)n(C3CC3)c2n1,–,2.51 µM (active),–,> 46 µM,–,–,–,inactive,> 11.4 µM,> 9.22 µM,3.16 µM (active),–,–
O=S(=O)(c1ccccc1)N1CCC2(CCCN(c3ccncc3)C2)CC1,22.1%,–,9.67%,> 46 µM,inactive,inactive,–,inactive,–,–,–,–,–
